Cycloheximide cs = affects cycloheximide protein synthesis inhibition readout, counter-screen; max response, %; hit rate 12% among 300,000; cell reporter, cycloheximide protein synthesis inhibition counterscreen; in the data active = max response mostly above about 13%, no sharp cut-off; inactive = mostly below about 14%; also: read at 38.3 µM for the half of the compounds with a filed dose
Pf growth 48h = P. falciparum growth inhibition at 48 hours (one generation); P. falciparum luciferase growth in erythrocytes, 48 h; AID 504832; Potency, µM (top dose mostly 28.7 µM), most hits filed as inhibitors; hit rate 5.9% among 310,000
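Luciferase-expressing parasites in RBCs, 2% Hct / 0.1% parasitemia final; RPMI 1640 + 0.5% Albumax; 37 C, 5% CO2, one generation; luminescence read-out, lower signal = inhibition.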
Pf growth 96h = P. falciparum growth inhibition at 96 hours; hit rate 6.9% among 320,000; Potency, µM (highest dose often 28.7 µM), most hits filed as inhibitors; P. falciparum luciferase reporter growth, 96 h; AID 504834
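Compounds incubated with erythrocytes infected by luciferase-expressing P. falciparum (2% hematocrit, 0.05% parasitemia final) for 96 hours, 37 C in 5% CO2. Growth inhibition scored as decreased luciferase luminescence.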
AMA1-RON2 inh = inhibitors of Plasmodium falciparum AMA1-RON2 interaction | AlphaScreen AMA1-biotinylated RON2 peptide binding | Potency, µM (series often up to 58.2 µM), hits mostly inhibitors | hit rate 0.2% among 360,000; also: nearly all actives have a fitted effect of over 45% in size
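AMA1 (3D7) with his tag at 25 nM final met compounds first, then biotinylated RON2 peptide at 25 nM; detection used donor plus acceptor beads, 10 µg/mL apiece, read by AlphaScreen after 30 min at room temperature.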
HCV inhibitor = HCV inhibition; Potency, µM (highest dose often 41.8 µM), most hits filed as inhibitors; Huh7.5.1 HCVcc-Cre infection, luciferase reporter, 44 h; hit rate 3.4% among 340,000
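After 44 h co-culture of compound, cells and HCVcc-Cre (~0.5 moi), substrate is added for 15 min at room temperature and luciferase measured over 15 sec. Cells were seeded at 1,000/well and pre-cultured 4 h.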
Shiga inhibitor = blocks Shiga toxin action in Vero cells; Vero cells, Shiga toxin protein synthesis inhibition reporter; inhibition, % at 38.7 µM; hit rate 9.2% among 290,000; in the data active = inhibition mostly above about 28%, no sharp cut-off; inactive = mostly below about 43%
Hits are given with their value; n = inactive; u = inconclusive; x = no result given; [ ] = remark or other dose. Rows were chosen to be rich in hits. Some 21% of all compounds tested hit in one or more screens of this group. Unless noted, calls follow the shape of the dose curve; as a rule, active = well fitted curve in the direction sought with a large enough effect; inconclusive = small, poorly fitted or top-dose-only effect, or another doubt; inactive = no such curve, though single readings can be large; an effect the other way counts as inactive or inconclusive.

SMILES	Cycloheximide cs	Pf growth 48h	Pf growth 96h	AMA1-RON2 inh	HCV inhibitor	Shiga inhibitor
Cc1ccsc1C(=O)NC1CCCN(Cc2ccc(Cl)cc2)C1 (centres undefined)	n	u	n	u	u	n
Cc1ccccc1N1CC(C(=O)Nc2nnc(SCc3ccccn3)s2)CC1=O (centres undefined)	n	13.1µM	7.38µM	n	n	n
CNC(=S)NN=C(C)CCCC(C)=NNC(=S)NC	x	x	x	n	u	x
COc1cccc(Nc2nc(-c3sc(NC(=O)CC(C)C)nc3C)cs2)c1	n	u	13µM	n	n	n
Cc1ccccc1-c1cc(C(=O)NCC2CC2)nn1CC1CC(c2cccc([N+](=O)[O-])c2)=NO1 (centres undefined)	x	5.2µM	2.6µM	n	n	x
COc1ccc(N2CCN(CCCNC(=O)C3CCCN(S(=O)(=O)c4c(C)n[nH]c4C)C3)CC2)cc1 (centres undefined)	n	n	u	n	n	n
CCCCCOC(=O)Nc1nnc(CCC)s1	28	n	u	n	n	n
CO[C@@H]1CN(C)C(=O)c2cc(NC(=O)NC3CCCCC3)ccc2OC[C@@H](C)N(CC2CCOCC2)C[C@@H]1C	x	x	x	n	x	x
O=c1c2ccccc2cnn1-c1ccc2ccccc2c1	33	n	x	n	n	98
COCCCNC(=O)c1c[nH]c2ccc(S(=O)(=O)N3CCC4(CC3)OCCO4)cc2c1=O	n	u	n	n	n	n
CC1(C)Oc2ccc(NC(=O)C3COc4ccccc4O3)cc2O1 (centres undefined)	35	n	n	n	n	n
O=C(Nc1ccc2oc(-c3ccccc3)nc2c1)c1cccnc1	38.5	n	n	n	u	54.0
Cc1ccc(S(=O)(=O)N2CCN(C(=O)COC(=O)/C=C/c3cccc([N+](=O)[O-])c3)CC2)c(C)c1	x	x	x	n	n	x
O=C(COC(=O)COc1ccc(Br)cc1)NC1CCS(=O)(=O)C1 (centres undefined)	x	x	x	n	x	x
O=c1cc(CSc2nc3ccccc3[nH]2)c2ccccc2[nH]1	28	x	n	n	u	53
COc1ccc(N2CCN(C3CCCN(S(=O)(=O)c4ccccc4)C3)CC2)cc1 (centres undefined)	n	n	n	n	n	n
O=C(NCc1cccnc1)c1cc(C2CCCCN2C(=O)OCCF)on1 (centres undefined)	x	x	x	n	x	x
Cc1ccc(-c2csc(NS(=O)(=O)c3cccc(F)c3)n2)o1	x	x	x	n	n	x
COc1cc(/C=C/C(=O)c2cccc([N+](=O)[O-])c2)cc(OC)c1OC	n	n	n	n[2.32 µM]	11µM	n
C/C(=N\NC(=O)c1ccc(N(C)C)cc1)c1cccnc1	23	n	n	n	n	n
CCNC(=O)c1sc2cc(C)ccc2c1Cl	25.2	n	13.1µM	n	u	39.1
O=C(CSCC(=O)c1ccccc1)Nc1ccccc1Cl	n	n	n	n	n	n
C=CCOc1ccc(CNCC2CCCO2)cc1 (centres undefined)	n	n	n	n	n	n
Cn1c(=O)oc2cc(S(=O)(=O)N3CCCC(C(=O)N4CC=C(c5ccccc5)CC4)C3)ccc21 (centres undefined)	n	x	n	x	x	n
Cc1nn(-c2cccc(Cl)c2)c(Cl)c1/C=N/NC(=O)c1cccnc1	17	n	n	n	u	n
SMILES	Cycloheximide cs	Pf growth 48h	Pf growth 96h	AMA1-RON2 inh	HCV inhibitor	Shiga inhibitor
CN(Cc1ccc(F)cc1)S(=O)(=O)c1nnc(NC(=O)c2ccccc2Br)s1	n	n	n	n	n	n
COc1ccc(/C(C)=N/NC(=O)c2nc(C)cc(C)n2)cc1	32	n	x	n	n	50
CCC(NC(=S)NCc1ccc(F)cc1)c1ccc(C)cc1 (centres undefined)	n	9.28µM	10.4µM	n	n	n
O=C(NCC1CCCO1)c1cccc(NS(=O)(=O)c2ccc(Br)cc2)c1 (centres undefined)	x	n	n	n	n	x
CCOC(=O)c1c(C)[nH]c(C(=O)COC(=O)CNC(=O)c2ccc(Br)cc2)c1C	n	n	n	n	n	n
Cc1ccc2c(CC(=O)NCCc3ccc(S(N)(=O)=O)cc3)coc2c1	n	n	n	n	n	n
CCC(=O)Nc1ccc2c(c1)OCCO2	n	u	n	n	n	n
O=S(=O)(c1ccc(Cl)s1)N1CCCc2cccc(O)c21	50	x	n	n	u	84
N#Cc1ccc(-c2ccc(OCC(=O)NCCCN3CCCC3=O)cc2)cc1	n	n	n	n	n	n
Cc1ccc(C(=O)OCC(=O)Nc2ccc3c(c2)OCO3)c(O)c1	x	n	n	n	u	x
Cc1cc(-c2csc(NC(=O)c3cccc(S(=O)(=O)N(C)C)c3)n2)c(C)n1-c1ccccc1	n	8.3µM	12µM	n	u	39
COc1ccc(CNC(=O)c2ccccc2[N+](=O)[O-])cc1	n	n	n	n	n	n
Cc1ccccc1C(=O)Nc1cccc(C(=O)N/N=C/c2cc(Cl)cc([N+](=O)[O-])c2O)c1	n	n	n	u	n	n
CCOC(=O)C1CCN(C(=O)CCC2CCCC2)CC1	n	n	n	n	n	n
Cc1ccc(S(=O)(=O)N(C)c2ccc(C(=O)Nc3cccnc3)cc2)cc1	n	n	10µM	n	n	n
COc1ccccc1N1CCN(Cc2cc3c(cc2O)OCO3)CC1	n	14.7µM	n	n	n	n
c1ccc(-c2csc(Nc3ncccn3)n2)cc1	n	n	u	n	n	54
CC[C@]12c3[nH]c4ccccc4c3CCN1C(=O)C(CC(=O)NCCCN(C)C)C[C@@H]2C(=O)N1CCN(C(=O)c2ccco2)CC1 (some centres undefined)	x	x	x	n	n	x
O=C(Cn1c(=O)n(Cc2ccco2)c(=O)c2c3c(sc21)CCCCC3)c1ccccc1	n	n	n	n	x	57.0
COc1ccc(OC)c(NC(=O)CSc2nc3ccccc3c(=O)n2CC2CCCO2)c1 (centres undefined)	n	u	u	n	u	n
CC1CCC(NC(=O)CN2C(=O)C3CCCN3c3ncc(Cl)cc32)CC1 (centres undefined)	n	3.7µM	x	x	u	n
CCO[C@@H]1OC(C(=O)Nc2ccccc2)=C[C@H](c2ccc3c(c2)OCO3)[C@H]1CCCO	n	n	u	n	n	n
COc1c(C)cc(C(=O)C2CCCN(C(=O)CCc3scnc3C)C2)cc1C (centres undefined)	n	n	n	n	10µM	n
Cc1nnc(NC(=O)CSc2cn(Cc3ccccc3)c3ccccc23)s1	n	x	u	n	n	n
O=c1c(C=NCc2ccccc2)c(NCc2ccccc2)nc2ccccn12	n	n	n	n	u	80.1
O=C(NC1CCCCCC1)C1c2ccccc2C(=O)N1CCCN1CCOCC1 (centres undefined)	n	n	13µM	n	n	n

Screens as filed in PubChem.
